The whole screen tested about 360,000 compounds, of which about 1,300 (0.36%) were called active. The full list was thinned out, with actives kept by preference. A number with no mark means an inactive call.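 How the source made its calls: active means corrected activity change at or below -50% at 5 µM; inactive means the rest.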

The test is described as follows: cytotoxicity in KKLEB CF airway cells, primary screen, cytotoxicity control for CF NF-kB inhibitor project, cell-based, uHTS, fluorescence assay plates (AID 602141). Conditions: KKLEB CF airway cells viability, ATPlite luminescence, overnight, at 5 µM, hits give low values. A general note: In ATP-based viability assays light output follows the ATP content of the culture.
Turning to `CCCCCCCCCCCCn1ccc(=N)cc1`, the activity change (cytotoxicity) is -61.1% (active). For `COCCNC(=O)CN1C2CCC1CC(O)(c1cccnc1)C2` (stereo not given) the value was 1.5%; for `c1cncc(CNCCc2c[nH]c3ccccc23)c1`, 7.7%; for `O=C(CSC1c2ccccc2-c2ccccc21)N/N=C/c1ccccc1`, 11.7%.

`CCC(C)n1c(O)c(/C=N/Nc2nc3c(c(=O)n(C)c(=O)n3C)n2C)c(=O)[nH]c1=S` (stereo not given): the activity change (cytotoxicity) is -14.1%. Take `Cc1ccc2c(c1)C1CN(C)CCC1N2C(=O)Cn1nnc(-c2ccccc2F)n1` (stereo not given): the activity change (cytotoxicity) was 2%. For `O=c1[nH]c2ccccc2n1C1CCN(C(c2ccccc2)c2nnnn2Cc2ccccc2)CC1` (stereo not given) the value was -106% [cells stimulated with P. aeruginosa culture filtrate] (active).

For the compound `Cc1c(Oc2cc(NN3CCCCC3)c([N+](=O)[O-])cc2[N+](=O)[O-])cccc1[N+](=O)[O-]`, the activity change (cytotoxicity) is -5.7%. As for `CC1=C(C(=O)Nc2ccccc2)SCCO1`, the figure is -58.9% (active); as for `COc1ccc(NC(=O)c2cn(CCC#N)nc2-c2ccc([N+](=O)[O-])cc2)cc1`, -13.1%. Consider `Cc1ccc(C(C)C)c(OCC(=O)N2CCN(CC(=O)N3CCOCC3)CC2)c1`, for which the activity change (cytotoxicity) is -1.3% [cells stimulated with P. aeruginosa culture filtrate].

With `COC1C(O)C(C)OC(OC2CCC3(C=O)C(CCC4C3CCC3(C)C(C5=CC(=O)OC5)CCC43O)C2)C1O` (stereo not given), the activity change (cytotoxicity) is -58.4% [cells stimulated with P. aeruginosa culture filtrate] (active). For `CC1=C(C(=O)Nc2ccccc2)S(=O)(=O)CCO1` the value was -6%; for `CCOc1cccc(=NC2CCCCC2)c2c(C)[nH]c(C)c12`, 4.1%.

For the compound `Cc1ccc(CN2CCCC(C(=O)c3ccc4c(c3)OCO4)C2)cc1C` (stereo not given), the activity change (cytotoxicity) is -12.8%. For the compound `Cc1nn(Cc2ccccc2Cl)c(Cl)c1C(=O)OC(C(=O)NC(N)=O)C(C)C` (stereo not given), the activity change (cytotoxicity) was -1.6%.

For the compound `O=c1[nH]c2ccccc2n1C1CCN(C(c2ccnc3ccccc23)c2nnnn2Cc2ccccc2)CC1` (stereo not given), the activity change (cytotoxicity) was -13.5% [cells stimulated with P. aeruginosa culture filtrate].

As to `C[C@@]1([C@@H](NP(=O)(c2ccccc2)c2ccccc2)c2ccccc2)C[C@H]1CCO`, the activity change (cytotoxicity) is 15%. As for `CC(=O)NCC1=C(c2ccc3ccccc3c2)C[C@@H]2CC[C@H]1N2Cc1ccco1`, the figure is -7.6%; as for `CC(Cc1ccccc1)NCCC(c1ccccc1)c1ccccc1` (stereo not given), -16.7%. For `CC1([N+](=O)[O-])COP(=O)(Nc2ccc(F)cc2)OC1` (stereo not given) the value was 8.2% [cells stimulated with P. aeruginosa culture filtrate]; for `CCc1nc2ccccc2c(=O)n1-c1cccc(OC)c1`, -1.5%; for `CC(=O)OC1C2(CC3N4C(=O)C5(CO)SSC4(CC31O)C(=O)N5C)OC(C)C(C)(C)C2=O` (stereo not given), -95% [cells stimulated with P. aeruginosa culture filtrate] (active). On to `COC(=O)C1=C(c2ccc(Cl)c(C(F)(F)F)c2)C[C@@H]2CC[C@H]1N2C(=O)NC(C)C`, for which the activity change (cytotoxicity) is -0.4% [cells stimulated with P. aeruginosa culture filtrate]. Take `CC12CCC(O)CC1CCC1C2CCC2(C)C(C(=O)CC(O)C(F)(F)F)CCC12` (stereo not given): the activity change (cytotoxicity) is 3.6% [cells stimulated with P. aeruginosa culture filtrate]. As for `C[C@]12CC[C@H](O)C[C@H]1CC[C@@H]1C2CC[C@]2(C)[C@@H](C3=CC(=O)OC3)[C@@H](O)C[C@]12O` (stereo not given in full), the figure is -53.3% [cells stimulated with P. aeruginosa culture filtrate] (active); as for `O=c1[nH]c(CN2CC=C(c3ccccc3)CC2)nc2scc(-c3cccs3)c12`, 0.9%.

With `c1ccc(C2NCc3ccccc3-n3cccc32)cc1` (stereo not given), the activity change (cytotoxicity) is -7.9%. As to `CSCCC(c1nnnn1C(C)(C)C)N1CCC(n2c(=O)[nH]c3ccccc32)CC1` (stereo not given), the activity change (cytotoxicity) is -1.4% [cells stimulated with P. aeruginosa culture filtrate]. For `CCc1cccc2c(C#N)cn(CC(=O)N3CCOCC3)c12` the value was 3.2%.
